# Inconclusive results are not listed. Active and inactive are the calls of the source. Calls come from the whole dose curve; as a rule, active = well fitted activation curve with a large enough effect in the repeat runs; inconclusive = weak or mixed curves; inactive = flat fitted curve, though single readings scatter.
# Assay: A CellTox Green Cytotoxicity Assay to monitor cytotoxicity in HEK293 cells - 8 hour (AID 1224884); note: nearly all actives have a fitted effect of over 35% in size
# Conditions: CellTox Green fluorescence; series mostly up to 76.8 µM; cytotoxicity increase: at the top concentration
# Source text: National Center for Advancing Translational Sciences [NCATS]
# NIH Chemical Genomics Center [NCGC]
# U.S. Environmental Protection Agency [EPA]
# National Institutes of Environmental Health Sciences [NIEHS]
# National Toxicology Program [NTP]
# Cell-based models are critical for drug discovery. Determining the natural cytotoxic effects resulting from test compounds is an essential research activity. A CellTox Green Cytotoxicity Assay to monitor cytotoxicity in real time of continues cell culture during 40 hours of the compound treatment was used to screen Tox21 10K library compounds in Hek293 cells. CellTox Green Cytotoxicity Assay is a nonlytic, homogeneous, biofluorescent method to measure cytotoxicity in cell culture after experimental manipulation. The assay system uses a proprietary asymmetric cyanine dye that is excluded from viable cells but preferentially stains the dead cell's DNA. […] Viable cells produce no appreciable increases in fluorescence. Therefore, the fluorescence signal produced by the binding interaction with dead cell DNA is proportional to cytotoxicity.
# The mixture of Hek293 cell suspension and reagents were dispensed at 600cells/6 ul/well in 1536-well tissue culture treated black solid bottom plates using a Multidrop dispenser. After the assay plates were incubated at a 37 C/5% CO2 incubator for 5 hours, 23 nL of compounds dissolved in DMSO, positive and negative controls was transferred to the assay plate by a pintool work station. The plates were incubated at 37 C for 40 hours. The fluorescence intensity were measured at 0h, 8h, 16h, 24h, 32h and 40h time points using ViewLux plate reader during compound treatment.
# % is set by controls: 0 for no effect and ±100 for the full control effect; potency is the fitted concentration of half-maximal effect.
Structure (SMILES),Potency,cytotoxicity increase
O=C(N[C@@H]1N=C(c2ccccc2F)c2cccc3c2N(CC3)C1=O)c1cc2ccccc2[nH]1,9.52 µM (active),–
CSSC,–,-15.4% (inactive)
COC(=O)c1ccccc1S(=O)(=O)NC(=O)Nc1nc(C)nc(OC)n1,–,0.826% (inactive)
CSC1=N[C@@](C)(c2ccccc2)C(=O)N1Nc1ccccc1,–,-5.13% (inactive)
CC(C)[C@@H](Nc1ccc(C(F)(F)F)cc1Cl)C(=O)OC(C#N)c1cccc(Oc2ccccc2)c1 (stereo not given in full),–,-7.25% (inactive)
C[C@]12CC[C@H]3[C@@H](CCC4=CC(=O)CC[C@@H]43)[C@@H]1CC[C@@H]2OC(=O)CCc1ccco1,–,-2.09% [at 35.3 µM] (inactive)
Cc1ccn2nc(S(=O)(=O)Nc3c(F)cccc3F)nc2n1,–,0.425% (inactive)
COP(=O)(OC)Oc1ccc([N+](=O)[O-])cc1,–,-2.52% (inactive)
CC[C@H](C)[C@H]1O[C@]2(C=C[C@@H]1C)C[C@@H]1C[C@@H](C/C=C(\C)[C@@H](O[C@H]3C[C@H](OC)[C@@H](O[C@H]4C[C@H](OC)[C@@H](NC)[C@H](C)O4)[C@H](C)O3)[C@@H](C)/C=C/C=C3\CO[C@@H]4[C@H](O)C(C)=C[C@@H](C(=O)O1)[C@]34O)O2,13.8 µM (active),–
CC(C)c1c(CN(C)C(C)Cc2ccccc2)n(C)n(-c2ccccc2)c1=O (stereo not given),–,3.5% [at 35.3 µM] (inactive)
Cc1cc(C2CC2)nc(Nc2ccccc2)n1,–,2.15% (inactive)
Clc1ccc(C(Cl)(Cl)Cl)cc1Cl,42.7 µM (active),–
CCCCON=O,–,-9.23% (inactive)
CCCC[N+]1(C)CCCC1 (tested in a mixture with another compound),–,-6.02% (inactive)
CNC(=O)CSP(=O)(OC)OC,–,-11.8% (inactive)
CC(C)NCC(O)c1ccccc1Cl (stereo not given),–,4.18% [at 35.3 µM] (inactive)
Cc1cc2c3c(c1)C(c1ccccc1)=N[C@@H](NC(=O)c1ccncc1)C(=O)N3CC2,–,-4.7% (inactive)
COc1ccc(Cc2nccc3cc(OC)c(OC)cc23)cc1OC,–,1.93% [at 35.3 µM] (inactive)
CCC(C)Nc1c([N+](=O)[O-])cc(C(C)(C)C)cc1[N+](=O)[O-] (stereo not given),–,6.29% (inactive)
CCN(CC)C(=O)N[C@@H]1C=C2c3cccc4[nH]cc(c34)C[C@@H]2N(C)C1,–,8.36% [at 35.3 µM] (inactive)

Structure (SMILES),Potency,cytotoxicity increase
O=c1[nH]c(Cl)c(Cl)cc1Cl,–,15.8% (inactive)
COP(=S)(NC(C)C)Oc1ccc(C)cc1[N+](=O)[O-] (stereo not given),–,-4.56% (inactive)
CC1(C)[C@H](/C=C2\CCSC2=O)[C@@H]1C(=O)OCc1coc(Cc2ccccc2)c1,–,29.9% (inactive)
c1ccc2c(c1)cc1ccc3cccc4ccc2c1c34,–,10.6% (inactive)
S=C=NCCc1ccccc1,–,-3.75% (inactive)
Nc1cc(Cl)ccc1Cl,–,-0.0132% (inactive)
CCCCC/C=C\C/C=C\C/C=C\C/C=C\CCCC(=O)NCC(=O)O,–,13.9% [at 35.3 µM] (inactive)
ClSC(Cl)(Cl)Cl,–,-1.17% (inactive)
O=C(NC(=O)c1c(F)cccc1F)Nc1ccc(Oc2ccc(C(F)(F)F)cc2Cl)cc1F,–,13.9% (inactive)
CCC(C)Br (stereo not given),–,-2.89% (inactive)
CSC(=O)c1c(C(F)F)nc(C(F)(F)F)c(C(=O)SC)c1CC(C)C,–,-3.18% (inactive)
CNC(=O)O/N=C(\C)C(C)S(C)(=O)=O (stereo not given),–,-10.6% [at 725 µM] (inactive)
[O]=[Cr](=[O])([OH])[O][Cr](=[O])(=[O])[OH],inactive,–
CC(C)Br,–,-1.52% (inactive)
N#CC(C#N)=NNc1cccc(Cl)c1,–,-6.46% (inactive)
Fc1ccc(C(OCCN2CCN(CCCc3ccccc3)CC2)c2ccc(F)cc2)cc1,21.3 µM (active),–
Oc1cc(Cl)c(Cl)c(Cl)c1Cl,–,14.9% (inactive)
CC(C)C(Nc1ccc(C(F)(F)F)cc1Cl)C(=O)OC(C#N)c1cccc(Oc2ccccc2)c1 (stereo not given),–,1.2% (inactive)
Cc1ccc(C)c2ccccc12,–,19.1% (inactive)
NC(=O)C(Cl)Cl,–,0.0316% (inactive)

# Reference: PubChem BioAssay (Tox21)
